What all share (test): NCI-60 one-dose screen, 48 h (100 = growth as untreated, 0 = no growth, -100 = all killed)
Common to all, as to settings: 10 µM unless noted

Assay [1] concerns RPMI-8226 leukemia.
Assay [2] has as its system OVCAR-8 ovarian.
Assay [3] concerns OVCAR-5 ovarian.
Assay [4] deals with OVCAR-4 ovarian.
The subject of assay [5] is SK-OV-3 ovarian.
For assay [6], the system named is IGROV1 ovarian.
In assay [7] the test system is OVCAR-3 ovarian.
The subject of assay [8] is HS 578T breast.
Assay [9] concerns NCI/ADR-RES ovarian.
For assay [10], the system named is T-47D breast.
Assay [11] relates to BT-549 breast.
In assay [12] the test system is MDA-MB-435 melanoma.
Assay [13] relates to SW-620 colon.
The test system of assay [14] is MCF7 breast.
The test system of assay [15] is HCT-116 colon.
For assay [16], the system named is HCC-2998 colon.
Assay [17] has as its system KM12 colon.

About 83,000 compounds went through this panel and 20% of them were active in at least one assay; those are over-represented in the sample as a whole.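 Cells were grown in 96-well plates and exposed to the test compound at a single concentration for 48 hours; results are reported as percent growth, with values below 10 considered active.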 Unmarked numbers belong to inactive results. Activity calls are given as the source filed them.

Turning to `CC(=O)Nc1ccc2c(c1)Cc1cc(F)ccc1-2`, the growth is 93.6% in [1]; 97.5% in assay [2]; 106% in assay [3]; 109% in assay [4]; 106% in assay [5]; 92.8% in [6]. For the same molecule, the growth in [7] is 98.6%; in assay [8], 103%; in [9] it was 97.5%; in assay [10], 82.8%; in [11], 93.8%; in [12], 107%. In addition, the growth is 105% in [13]; 82.2% in assay [14]; 102% in assay [15]; 94.3% in assay [16]; 95.6% in [17].
Consider `[2H]c1cc2c(c([2H])c1F)/C(=C/c1[nH]c(C)c(C(=O)NCCN(CC)CC)c1C)C(=O)N2`, for which the growth was 30.2% in assay [1]; 63.1% in assay [2]; 28.7% in [3]; 40.6% in assay [4]; 14.5% in [5]; 30.4% in [6]. Moreover, the growth was 73.3% in [7]; 44.9% in assay [8]; 65.7% in [9]; 68.7% in assay [10]; 67.6% in [11]; 34% in assay [12]. Also, the growth was 25.7% in assay [13]; 38.5% in [14]; 34.1% in [15]; 69.7% in assay [16]; 1.85% (active) in assay [17].
Consider `CC(C)C1=C[C@@]23CC[C@H]4[C@](C)(COCCC#N)CCC[C@]4(C)[C@H]2C[C@@H]1[C@@H]1[C@H]3[C@@H](OCCC#N)CC[C@@H]1OCCC#N`, for which the growth in assay [1] was 18.7%; in assay [2], 34.4%; in [3], 65.9%; in assay [4] it was 27.1%; in assay [5], 64.3%; in assay [6], 23.5%. In addition, the growth in [7] is 37.1%; in [8] it was 64.5%; in assay [9], 27.8%; in assay [10], 10.5%; in [11], 39.4%; in assay [12], 40.1%. Further, the growth was 47.4% in assay [13]; 9.61% (active) in assay [14]; 24.6% in assay [15]; 44.4% in assay [16]; 32.7% in assay [17].
For the molecule `CNS(=O)(=O)c1cccc(-c2ccc3c4c(n(C)c(=O)c3c2)-c2ccccc2C4=O)c1`, the growth was 30.5% in assay [1]; 43.9% in assay [2]; 95.2% in assay [3]; 92.1% in [4]; 71.8% in [5]; 60.8% in assay [6]. The growth is 82.6% in [7]; 94.5% in assay [8]; 70.7% in [9]; 47% in assay [10]; 76.6% in assay [11]; 74.5% in [12]. Further, the growth in [13] is 46.4%; in assay [14], 18.5%; in assay [15], 36.4%; in [16] it was 90.6%; in assay [17], 40.7%.
For `C=C1C(=O)O[C@H]2[C@H]1CC/C(COC(=O)n1ccnc1)=C\CC[C@@]1(C)O[C@@H]21`, the growth was 85.3% in assay [1]; 99.8% in assay [2]; 117% in assay [3]; 103% in assay [4]; 102% in [5]; 77.7% in assay [6]. In addition, the growth was 57% in assay [7]; 99.2% in assay [8]; 102% in assay [9]; 78.2% in assay [10]; 94.8% in assay [11]; 99.6% in assay [12]. In addition, the growth was 71.2% in assay [13]; 76.8% in [14]; 81.6% in assay [15]; 104% in assay [16]; 105% in [17].
As for `COc1ccc(C2C(c3ccccc3)C(=O)N2c2cc(OC)c(OC)c(OC)c2)cc1I` (stereo unspecified), the growth was -9.86% (active) in assay [1]; 16.7% in assay [2]; 35.9% in assay [3]; 39.8% in [4]; 6.66% (active) in [5]; 20.6% in assay [6]. The growth in assay [7] was 12%; in assay [8], 22.1%; in assay [9], 9.97% (active); in assay [10], 69.7%; in [11], 12%; in assay [12], 2.2% (active). The growth is 23.7% in assay [13]; 8.53% (active) in assay [14]; 3.14% (active) in assay [15]; 31.8% in [16]; 15.3% in assay [17].
With `CCOC(=O)CC[C@H](NC(=O)c1ccc(NC)c2ccccc12)C(=O)OCC`, the growth in [1] was 91.2%; in assay [2], 94.7%; in assay [3], 101%; in assay [4], 104%; in [5] it was 92.8%; in [6], 105%. For the same molecule, the growth in assay [7] was 102%; in assay [8], 105%; in assay [9] it was 104%; in assay [10] it was 93.8%; in assay [11] it was 100%; in assay [12] it was 105%. Further, the growth in assay [13] is 93.6%; in assay [14] it was 94.7%; in [15], 92%; in assay [16], 115%; in assay [17], 103%.
Turning to `FC(F)(F)c1ccc2c(Nc3cccc(C4CC(c5ccccc5)=NN4c4ccc(Cl)cc4)c3)ccnc2c1` (stereo unspecified), the growth is -19.5% (active) in assay [1]; 29.8% in assay [2]; 95.5% in assay [3]; 66.6% in assay [4]; 80.9% in assay [5]; 20.1% in [6]. Further, the growth in [7] was 19.5%; in [8] it was 84.8%; in assay [9], 35.3%; in [10], 61.9%; in assay [11], 55.7%; in [12] it was 38%. Moreover, the growth in assay [13] is -17.3% (active); in assay [14], 11.5%; in [15], -3.98% (active); in assay [16], 66.5%; in assay [17] it was 15.5%.

(Values after PubChem BioAssay (NCI).)
